Data from PubChem BioAssay (NCATS).
Records with an inconclusive call do not appear. Calls of active or inactive are those of the source. Unless noted, calls come from the whole dose curve; as a rule, active = well fitted curve in the direction sought with a large enough effect; inconclusive = small, poorly fitted or top-dose-only effect, or another doubt; inactive = no such curve, though single readings can be large; an effect the other way counts as inactive or inconclusive.

Experiments:
[1] = biological target: Glucocorticoid receptor (Homo sapiens) (UniProt P04150); assay: qHTS assay for small molecule agonists of glucocorticoid receptor signaling (AID 588532; active = well fitted curve in the direction sought with a large enough effect in the signal ratio, with a control signal flat; the % refers to the signal ratio;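 note: 100% = dexamethasone at 0.1 µM and 0% = DMSO only wells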); details: HeLa MMTV-bla, beta-lactamase ratio, agonist, 18 h; stronger effect = higher value; percent of dexamethasone control, DMSO zero
Glucocorticoid receptor (Homo sapiens), sequence (P04150 whole entry, looked up): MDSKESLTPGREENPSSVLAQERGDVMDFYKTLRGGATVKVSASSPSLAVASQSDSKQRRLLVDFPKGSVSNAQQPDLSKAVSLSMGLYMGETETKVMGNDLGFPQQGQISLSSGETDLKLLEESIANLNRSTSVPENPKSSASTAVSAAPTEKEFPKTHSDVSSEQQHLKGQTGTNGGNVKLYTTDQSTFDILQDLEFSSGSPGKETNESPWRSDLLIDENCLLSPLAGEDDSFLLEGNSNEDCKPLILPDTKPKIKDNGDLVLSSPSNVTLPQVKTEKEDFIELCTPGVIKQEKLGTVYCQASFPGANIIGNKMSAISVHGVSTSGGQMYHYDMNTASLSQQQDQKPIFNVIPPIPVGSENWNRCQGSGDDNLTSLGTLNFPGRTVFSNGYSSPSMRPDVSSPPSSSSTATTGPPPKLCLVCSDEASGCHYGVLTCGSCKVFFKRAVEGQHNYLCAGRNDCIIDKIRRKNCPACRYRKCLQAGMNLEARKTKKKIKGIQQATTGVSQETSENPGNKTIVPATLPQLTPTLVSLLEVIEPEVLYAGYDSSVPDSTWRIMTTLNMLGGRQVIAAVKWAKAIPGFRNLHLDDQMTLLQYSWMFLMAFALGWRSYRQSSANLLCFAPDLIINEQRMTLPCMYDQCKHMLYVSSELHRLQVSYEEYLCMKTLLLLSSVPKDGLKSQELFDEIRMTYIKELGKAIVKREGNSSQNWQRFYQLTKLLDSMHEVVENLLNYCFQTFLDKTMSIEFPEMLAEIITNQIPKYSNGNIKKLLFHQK
Summary of the method: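 Titration series, up to 92 uM, applied to GRE-bla HeLa cells for 18 h at 37 C. Detection by CCF4 FRET substrate after 2 h at RT.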

[2] = biological target: Glucocorticoid receptor (Homo sapiens) (UniProt P04150); assay: qHTS assay for small molecule antagonists of glucocorticoid receptor signaling (AID 588533; active = well fitted inhibition curve with a large enough effect in the signal ratio, with a control signal flat, not every such curve was filed as active; the % refers to the signal ratio;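 note: cells stimulated with 2 nM dexamethasone as agonist; % is set by controls: 0 for no effect and ±100 for the full control effect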)
Summary of the method: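 Antagonist-mode qHTS: compound titrations added to GRE-bla HeLa cells, then dexamethasone 2 nM final; 18 h, 37 C. CCF4 FRET fluorescence normalized to dexamethasone and DMSO; IC50 from Hill fit.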

[3] = biological target: Vitamin D3 receptor (Homo sapiens) (UniProt P11473); assay: qHTS assay for small molecule antagonists of vitamin D receptor signaling (AID 588541; calls by dose curve;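 note: receptor activated by calcitriol during compound treatment; series mostly up to about 77 µM; % is set by controls: 0 for no effect and ±100 for the full control effect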)
Vitamin D3 receptor (Homo sapiens), sequence (P11473 whole entry, looked up): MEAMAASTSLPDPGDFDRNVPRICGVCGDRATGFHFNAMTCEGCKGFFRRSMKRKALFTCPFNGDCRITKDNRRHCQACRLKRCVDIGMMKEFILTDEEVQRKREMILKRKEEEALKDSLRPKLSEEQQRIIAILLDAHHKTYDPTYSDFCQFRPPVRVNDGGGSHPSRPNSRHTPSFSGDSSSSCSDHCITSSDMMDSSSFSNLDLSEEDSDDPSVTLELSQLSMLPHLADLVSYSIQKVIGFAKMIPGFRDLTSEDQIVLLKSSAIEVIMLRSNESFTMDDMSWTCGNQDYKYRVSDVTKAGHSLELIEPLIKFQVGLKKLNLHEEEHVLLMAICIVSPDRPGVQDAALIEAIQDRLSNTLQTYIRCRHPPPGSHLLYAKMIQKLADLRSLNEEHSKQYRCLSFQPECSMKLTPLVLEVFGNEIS
Summary of the method: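 VDR-UAS-bla HEK293T cells (2000/well, 2% charcoal-stripped FBS) were treated with titrated compounds plus 1-alpha,25-dihydroxyvitamin D3 (50 nM or 3 nM final) for 16 h at 37 C. CCF4 beta-lactamase fluorescence was read; Hill fits gave IC50.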

[4] = biological target: Vitamin D3 receptor (Homo sapiens) (UniProt P11473); assay: qHTS assay for small molecule agonists of vitamin D receptor signaling (AID 588543; calls by dose curve;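 note: 0% = DMSO basal and 100% = reference agonist control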)
Summary of the method: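 β-lactamase reporter, VDR-UAS-bla HEK293T, agonist mode. Cells plated 5 h at 37 °C, compound titration 16 h at 37 °C, CCF4 dye 2 h RT, ratio 460/530 nm. Hill fit → EC50, efficacy vs 50 nM 1α,25-(OH)2D3.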

[5] = qHTS assay for small molecule agonists of retinoid X receptor alpha signaling (AID 588544; calls by dose curve;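 for activation: 0% = DMSO basal wells and 100% = reference agonist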); details: HEK293T RXRa-UAS-bla, beta-lactamase reporter, 18 h; 530 nm emission
[6] = biological target: Retinoic acid receptor RXR-alpha (Homo sapiens) (UniProt P19793); assay: as above
Retinoic acid receptor RXR-alpha (Homo sapiens), sequence (P19793 whole entry, looked up): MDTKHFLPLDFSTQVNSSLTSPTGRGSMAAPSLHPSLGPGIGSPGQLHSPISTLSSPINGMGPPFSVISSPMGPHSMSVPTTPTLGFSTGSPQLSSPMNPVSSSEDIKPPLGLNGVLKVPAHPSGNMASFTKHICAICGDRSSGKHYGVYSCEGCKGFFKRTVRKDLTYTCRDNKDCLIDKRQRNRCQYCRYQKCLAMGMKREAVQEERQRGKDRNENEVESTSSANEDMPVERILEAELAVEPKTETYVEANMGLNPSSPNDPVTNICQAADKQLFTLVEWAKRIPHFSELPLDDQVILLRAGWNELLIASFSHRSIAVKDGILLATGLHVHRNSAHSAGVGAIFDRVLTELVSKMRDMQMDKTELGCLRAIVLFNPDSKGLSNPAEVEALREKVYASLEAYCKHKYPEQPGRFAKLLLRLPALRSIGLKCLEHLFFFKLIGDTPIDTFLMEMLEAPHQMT

[7] = biological target: Thyroid hormone receptor beta (Homo sapiens) (UniProt P10828); assay: qHTS assay for small molecule agonists of thyroid hormone receptor beta signaling (AID 588545; calls by dose curve)
Thyroid hormone receptor beta (Homo sapiens), sequence (P10828 whole entry, looked up): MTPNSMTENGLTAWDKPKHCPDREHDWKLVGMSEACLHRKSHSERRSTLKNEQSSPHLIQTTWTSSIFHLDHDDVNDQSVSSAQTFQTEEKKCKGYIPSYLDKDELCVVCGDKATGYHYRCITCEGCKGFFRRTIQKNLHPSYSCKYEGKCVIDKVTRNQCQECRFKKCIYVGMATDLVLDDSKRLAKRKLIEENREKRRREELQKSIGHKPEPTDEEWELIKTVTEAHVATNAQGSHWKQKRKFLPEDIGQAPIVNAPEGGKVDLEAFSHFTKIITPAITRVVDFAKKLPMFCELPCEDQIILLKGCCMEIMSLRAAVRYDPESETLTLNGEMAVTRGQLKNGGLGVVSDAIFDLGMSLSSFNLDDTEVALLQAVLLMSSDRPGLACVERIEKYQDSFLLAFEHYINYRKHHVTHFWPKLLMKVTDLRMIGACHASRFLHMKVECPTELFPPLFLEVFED
Summary of the method: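 Agonist activity was read as beta-lactamase CCF4 fluorescence (405 ex, 460/530 em), scaled between DMSO (0%) and 10 nM T3 (100%), then Hill-fitted for EC50 and efficacy. HEK 293 TR-UAS-bla cells in 2% charcoal/dextran FBS medium were exposed 18 h at 37 C.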

[8] = qHTS assay for environmental chemicals that activate the Aryl hydrocarbon Receptor (AhR) signaling pathway (AID 651777); details: 1A2-DRE human hepatoma cells, luciferase, 24 h; activation: stronger effect = higher value; note: % of control where 0% means no effect; nearly all actives have a fitted effect of over 15% in size
Summary of the method: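 Quantitative HTS in stably transfected human liver-derived cells whose luciferase gene sits downstream of the CYP1A2 promoter and dioxin response element. After 24 hr exposure at 37 C, One-Glo luminescence was measured.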

[9] = biological target: Peroxisome proliferator-activated receptor alpha (Homo sapiens) (UniProt Q07869); assay: qHTS assay for small molecule agonists of the peroxisome proliferator-activated receptor alpha (PPARalpha) signaling pathway (AID 651778); details: PathHunter PPARalpha complementation, chemiluminescence, 6 h; max response: stronger effect = higher value; note: % of control where 0% means no effect
Peroxisome proliferator-activated receptor alpha (Homo sapiens), sequence (Q07869 whole entry, looked up): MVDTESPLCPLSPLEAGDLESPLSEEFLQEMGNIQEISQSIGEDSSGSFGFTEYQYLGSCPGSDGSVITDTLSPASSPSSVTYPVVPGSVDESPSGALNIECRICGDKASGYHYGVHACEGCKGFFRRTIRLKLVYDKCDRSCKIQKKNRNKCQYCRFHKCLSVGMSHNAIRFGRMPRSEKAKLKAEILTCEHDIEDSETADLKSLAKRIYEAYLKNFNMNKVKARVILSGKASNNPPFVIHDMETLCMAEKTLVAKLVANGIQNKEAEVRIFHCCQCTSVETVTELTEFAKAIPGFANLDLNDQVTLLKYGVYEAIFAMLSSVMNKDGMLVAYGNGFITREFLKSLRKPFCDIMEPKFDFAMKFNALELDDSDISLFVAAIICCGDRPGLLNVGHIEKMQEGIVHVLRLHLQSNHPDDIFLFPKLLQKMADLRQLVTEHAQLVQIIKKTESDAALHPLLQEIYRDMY
Summary of the method: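 Cells plated at 2,000/well and held overnight at 37 C, 5% CO2, then compound added by pin tool for 6 hr; after PathHunter detection reagent and 60 min at room temperature, chemiluminescence from enzyme complementation was read.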

[10] = qHTS assay for small molecule agonists of the antioxidant response element (ARE) signaling pathway measured by Nrf2-dependant transcriptional activity (AID 720636; active = well fitted curve in the direction sought with a large enough effect in the repeat runs; an effect the other way counts as inactive or inconclusive; note: potency is the fitted concentration of half-maximal effect; for activation: % of control where 0% means no effect)
Summary of the method: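 Quantitative HTS format in HepG2 cells stably expressing an ARE-luciferase reporter; 16 hr compound treatment at 37 C, luciferase signal detected with ONE-Glo.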

[11] = qHTS assay for small molecule agonists of the antioxidant response element (ARE) signaling pathway measured by Nrf2-dependant transcriptional activity - cell viability counter screen (AID 720653; active = well fitted curve in the direction sought with a large enough effect in the repeat runs; an effect the other way counts as inactive or inconclusive; note: % is set by controls: 0 for no effect and ±100 for the full control effect); details: ARE-bla HepG2 viability, CellTiter-Glo ATP luminescence, 16 h; max response: stronger effect = lower value
Summary of the method: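 ARE-bla HepG2 cells (2,000/well) rested 5 hrs at 37C/5% CO2, then exposed to compounds in DMSO for 16 hrs. Viability was read in the same wells as intracellular ATP by luminescence, 30 min at room temperature after reagent addition.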

[12] = qHTS assay for cell viability of HEK293 cells (AID 743288); details: ATP luminescence (CellTiter-Glo), 18 h; max response: stronger effect = lower value; note: % is set by controls: 0 for no effect and ±100 for the full control effect; nearly all actives have a fitted effect of over 50% in size
Summary of the method: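 ATP luminescence (CellTiter-Glo) reports metabolically competent cell number after parental HEK293 cells, 2,000/well, were treated with DMSO-dissolved compounds for 18 h at 37 C; reagent incubation 30 min, room temperature.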

[13] = qHTS assay for cell viability of the p53RE-bla HCT-116 cell line (AID 743292); note: % is set by controls: 0 for no effect and ±100 for the full control effect; nearly all actives have a fitted effect of over 55% in size
Summary of the method: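 Viability of compound-treated p53RE-bla HCT-116 cells is taken from ATP-dependent luciferase luminescence. Treatment lasts 16 h at 37 C after a 5 h settling period; detection follows 30 min at room temperature.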

[14] = biological target: Nuclear receptor subfamily 1 group I member 2 (Rattus norvegicus) (UniProt Q9R1A7); assay: qHTS assay for small molecule activators of the rat pregnane X receptor (rPXR) signaling pathway (AID 651751; call rule not given here; note: 0% is about no effect); details: rPXR reporter cells, luciferase (One-Glo), 24 h
Nuclear receptor subfamily 1 group I member 2 (Rattus norvegicus), sequence (Q9R1A7 whole entry, looked up): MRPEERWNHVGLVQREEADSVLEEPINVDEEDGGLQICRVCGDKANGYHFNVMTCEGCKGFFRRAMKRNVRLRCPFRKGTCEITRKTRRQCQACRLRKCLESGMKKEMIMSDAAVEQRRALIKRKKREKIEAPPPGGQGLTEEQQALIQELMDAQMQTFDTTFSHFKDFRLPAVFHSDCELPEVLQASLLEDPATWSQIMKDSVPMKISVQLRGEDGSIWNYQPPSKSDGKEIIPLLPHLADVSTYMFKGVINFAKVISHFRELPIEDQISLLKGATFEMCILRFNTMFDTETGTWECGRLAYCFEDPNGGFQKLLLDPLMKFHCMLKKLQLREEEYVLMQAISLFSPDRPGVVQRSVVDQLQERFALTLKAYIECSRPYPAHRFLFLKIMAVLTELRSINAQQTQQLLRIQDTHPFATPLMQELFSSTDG

[15] = qHTS assay for small molecule activators of the human pregnane X receptor (PXR) signaling pathway (AID 720659; call rule not given here; note: 0% is about no effect)
[16] = biological target: Peroxisome proliferator-activated receptor gamma (Homo sapiens) (UniProt P37231); assay: qHTS assay for small molecule agonists of peroxisome proliferator-activated receptor gamma signaling (AID 588536; active = well fitted curve in the direction sought with a large enough effect in the signal ratio, with a control signal flat, not every such curve was filed as active; the % refers to the signal ratio;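 note: 0% = DMSO basal wells and 100% = rosiglitazone at 2 µM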)
Peroxisome proliferator-activated receptor gamma (Homo sapiens), sequence (P37231 whole entry, looked up): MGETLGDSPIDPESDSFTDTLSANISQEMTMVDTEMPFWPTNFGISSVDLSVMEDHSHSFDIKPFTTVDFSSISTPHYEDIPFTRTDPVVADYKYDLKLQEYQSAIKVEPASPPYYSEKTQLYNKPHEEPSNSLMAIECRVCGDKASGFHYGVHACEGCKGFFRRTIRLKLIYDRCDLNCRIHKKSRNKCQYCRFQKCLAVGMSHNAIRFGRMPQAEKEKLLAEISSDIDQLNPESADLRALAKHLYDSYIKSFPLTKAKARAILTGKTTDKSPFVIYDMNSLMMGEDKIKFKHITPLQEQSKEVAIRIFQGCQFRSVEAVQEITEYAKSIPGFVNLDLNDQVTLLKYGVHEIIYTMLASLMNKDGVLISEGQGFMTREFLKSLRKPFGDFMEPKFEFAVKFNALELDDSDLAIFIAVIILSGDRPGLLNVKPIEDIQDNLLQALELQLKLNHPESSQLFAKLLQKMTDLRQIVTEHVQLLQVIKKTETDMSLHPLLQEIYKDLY
Summary of the method: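 Beta-lactamase reporter read-out: CCF4 fluorescence (ex 405, em 460/530 nm) after 2 h at RT. HEK293 GeneBLAzer cells were treated for 16 h at 37 C. Hill fits gave EC50 and efficacy versus 2 uM rosiglitazone (100%) and DMSO (0%).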

[17] = qHTS assay for small molecule antagonists of retinoid X receptor alpha signaling (AID 588546; active = well fitted inhibition curve with a large enough effect in the signal ratio, with a control signal flat, not every such curve was filed as active; the % refers to the signal ratio;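 note: cells stimulated with 9-cis-retinoic acid as agonist; % is set by controls: 0 for no effect and ±100 for the full control effect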); details: HEK293T RXRa-UAS-bla, beta-lactamase ratio, antagonist mode; measured here: W530 green channel, cytotoxicity proxy
Summary of the method: (§1)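 Beta-lactamase reporter inhibition, read as CCF4 fluorescence ratio (ex 405, em 460/530 nm) after 2 h at RT. HEK293T UAS-bla cells, 2500/well, were stimulated with 9-cis-RA at 500 or 100 nM final alongside test compound for 18 h at 37 C.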

[18] = biological target: Retinoic acid receptor RXR-alpha (Homo sapiens) (UniProt P19793); assay: as above; details: HEK293T RXRa-UAS-bla, beta-lactamase ratio, antagonist mode
Summary of the method: as §1

[19] = qHTS assay for small molecule activators of the nuclear factor-kappa B (NF-kB) signaling pathway (AID 651749; active = well fitted activation curve with a large enough effect in the signal ratio; the % refers to the signal ratio; note: series mostly up to about 77 µM; % of control where 0% means no effect); details: NF-kB-bla ME-180 cells, beta-lactamase FRET ratio, 16 h; activation: stronger effect = higher value
Summary of the method: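 Beta-lactamase reporter expression, controlled by NF-kB response elements in ME-180 cells, was quantified fluorometrically via FRET disruption; cells at 2,000/well had been incubated with 23 nL test compound for 16 hr.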

[20] = biological target: Estrogen receptor (Homo sapiens) (UniProt P03372); assay: qHTS assay for small molecule agonists of estrogen receptor alpha signaling (AID 588514; calls by dose curve;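 note: 0% = vehicle only and 100% = reference agonist; nearly all actives have a fitted effect of over 70% in size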)
Estrogen receptor (Homo sapiens), sequence (P03372 whole entry, looked up): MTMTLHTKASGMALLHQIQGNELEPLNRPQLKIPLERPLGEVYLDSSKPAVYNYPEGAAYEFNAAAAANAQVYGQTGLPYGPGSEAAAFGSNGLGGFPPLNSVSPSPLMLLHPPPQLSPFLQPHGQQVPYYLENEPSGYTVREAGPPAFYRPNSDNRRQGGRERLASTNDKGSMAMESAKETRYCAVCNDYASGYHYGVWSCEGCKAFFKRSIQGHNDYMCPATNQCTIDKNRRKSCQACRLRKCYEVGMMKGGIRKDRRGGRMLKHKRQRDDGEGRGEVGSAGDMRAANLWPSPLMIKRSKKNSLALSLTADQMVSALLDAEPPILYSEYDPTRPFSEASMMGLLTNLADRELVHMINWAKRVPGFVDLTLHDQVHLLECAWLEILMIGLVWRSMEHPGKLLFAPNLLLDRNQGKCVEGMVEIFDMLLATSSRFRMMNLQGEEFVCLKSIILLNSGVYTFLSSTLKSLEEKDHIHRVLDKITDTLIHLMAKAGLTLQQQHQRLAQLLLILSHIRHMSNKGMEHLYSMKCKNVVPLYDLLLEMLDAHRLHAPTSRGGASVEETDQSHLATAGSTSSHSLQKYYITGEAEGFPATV
Summary of the method: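 Fluorescence from CCF4 cleavage reports ER-alpha-driven beta-lactamase expression in HEK 293 cells treated 18 hrs at 37 C. Data normalized to 17-beta-estradiol (20 nM) and DMSO, fitted to Hill equation.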

C=C(C)C(=O)OCC[N+](C)(C)C
7.2%: max response [5]
inactive: activation [1] -7.03% | Potency [2] | Potency [3] | outcome [4] | Potency [6] | Potency [7] | activation [8] -2.41% | max response [9] -2.12% | Potency [10] | max response [11] 1.93% | max response [12] -15.2% | Potency [13] | max response [14] 0.4% | outcome [15]

CC1(C)C(=O)N(Br)C(=O)N1Br
-13.9%: max response [5]
-0.87%: max response [17]
inactive: activation [1] 5.17% | Potency [2] | outcome [16] | Potency [3] | outcome [4] | Potency [6] | Potency [7] | max response [18] -10.9% | max response [9] -2.02% | Potency [10] | max response [11] -10.4% | max response [12] -3.78% | Potency [13] | max response [14] -0.134% | outcome [15]

Nc1cc(Cl)c(O)c(Cl)c1
inactive: activation [1] 16.9% | Potency [2] | outcome [4] | Potency [7] | activation [19] -1.35% | activation [8] 0.138% | max response [9] -5.8% | max response [11] -17.9% | max response [12] -19.5% | Potency [13] | max response [14] 0.356% | outcome [15]
active: Potency [10] 68.6 µM

C=C(C)C(=O)OCCN(C)C
0.555%: max response [17]
inactive: Potency [20] | Potency [3] | outcome [4] | max response [18] 6.15% | activation [8] 0.477% | max response [9] -0.281% | Potency [10] | max response [11] -4.72% | max response [12] -8.88% | Potency [13] | max response [14] 5.37% | outcome [15]

CC(C)(C)c1n[nH]c(=O)n(N)c1=O
inactive: activation [1] 14.6% | Potency [2] | outcome [16] | Potency [3] | outcome [4] | Potency [6] | Potency [7] | max response [18] -3.59% | activation [19] 0.103% | activation [8] -0.927% | max response [9] 0.89% | Potency [10] | max response [11] -8.89% | max response [12] -15.1% | Potency [13] | max response [14] 8.96% | outcome [15]
-20%: max response [5]
-5.34%: max response [17]

CO[Si](CCCNCCN)(OC)OC
7.5%: max response [5]
-7.95%: max response [17]
inactive: outcome [16] | Potency [3] | outcome [4] | Potency [6] | Potency [7] | max response [18] 2.04% | max response [9] 0.748% | Potency [10] | max response [11] 2.71% | max response [12] -6.23% | Potency [13] | max response [14] 4.5% | outcome [15]

CC(C)=CCC/C(C)=C\CO
inactive: activation [1] -1.71% | Potency [2] | outcome [16] | Potency [3] | outcome [4] | Potency [6] | Potency [7] | max response [18] -2.37% | activation [19] -1.2% | activation [8] 0.559% | max response [9] -0.763% | Potency [10] | max response [11] -3.82% | Potency [13] | max response [14] 2.57%
-11.3%: max response [17]
-16.1%: max response [5]
